# “And” between values parts separate entries of the source, which are not always exact repeats. Equal entries are not always repeated. The source made the active and inactive calls. Cut-off read from the data, not from the text of the source, unless noted: active = inhibition above about 80%; inactive = the rest.
# Key:
# [1] = sensitizers of A549 cells to miR-34 induction, primary screen, imaging, A549 dox-inducible miR-34, nuclei and caspase counts (AID 1347080;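 active = compounds whose cell count with miR-34 switched on is under 0.7 times the count with it off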); conditions: A549 miR-34 inducible, Hoechst nuclei count, 48 h
# [2] = LFS_MB_P medulloblastoma growth inhibition, cell-based, chromothripsis tumors, cisplatin or BGB combos (AID 1671449); conditions: LFS_MB_P medulloblastoma cells;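 note: cells exposed for 96 hours; 0% = vehicle DMSO and 100% = killing by high DMSO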
# [3] = HDN33 neuroblastoma growth inhibition, cell-based, chromothripsis tumors, cisplatin or BGB combos (AID 1671450); conditions: HDN33 neuroblastoma cells, stronger effect = higher value;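 note: cells exposed to compound for four days; 0% = vehicle DMSO and 100% = cell killing by high DMSO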
# [4] = ICB984 medulloblastoma cell growth inhibition, synergistic combos for chromothripsis tumors, cisplatin or BGB combos (AID 1671451; call rule not given here;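 note: cells exposed for 96 hours before readout; 0% = vehicle DMSO and 100% = killing by high DMSO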); conditions: ICB984 medulloblastoma cells, drug combinations, stronger effect = higher value
# [5] = LFS_MB_1R medulloblastoma cell growth inhibition, synergistic combos for chromothripsis tumors, cisplatin or BGB combos (AID 1671452); conditions: LFS_MB_1R medulloblastoma cells, stronger effect = higher value;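 note: cells exposed for 96 hours before readout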
# [6] = HTB85 osteosarcoma cell growth inhibition, synergistic combos for chromothripsis tumors, BGB or cisplatin IC20 combos (AID 1671453); conditions: HTB85 osteosarcoma cells, drug combinations, stronger effect = higher value;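 note: cells exposed for 96 hours before readout; 0% = vehicle DMSO and 100% = high DMSO killing control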
# [7] = CRL2098 osteosarcoma cell growth inhibition, synergistic combos for chromothripsis tumors, BGB or cisplatin IC20 combos (AID 1671454); conditions: CRL2098 osteosarcoma cells, drug combinations, stronger effect = higher value;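 note: cells exposed for 96 h before readout; 0% = vehicle DMSO and 100% = killing by high DMSO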
# [8] = HD-MB03 medulloblastoma cell growth inhibition, synergistic combos for chromothripsis tumors, BGB or cisplatin IC20 combos (AID 1671455; in the data active = inhibition above about 83%;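 note: 0% = vehicle DMSO and 100% = high DMSO as cytotoxic control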); conditions: HD-MB03 medulloblastoma cells, stronger effect = higher value
# [9] = UWB1.289 ovarian carcinoma cell growth inhibition, synergistic combos for chromothripsis tumors, BGB or cisplatin combos (AID 1671456); conditions: UWB1.289 ovarian carcinoma cells, stronger effect = higher value;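 note: cells exposed to compound for four days; 0% = vehicle DMSO and 100% = killing by high DMSO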
# [10] = LFS_MB_2R medulloblastoma cell growth inhibition, synergistic combos for chromothripsis tumors, cisplatin combos (AID 1671457); conditions: LFS_MB_2R medulloblastoma cells, stronger effect = higher value;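 note: cells exposed to compound for four days before readout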
# [11] = MDA-MB-436 breast carcinoma cell growth inhibition, synergistic combos for chromothripsis tumors, BGB or cisplatin combos (AID 1671458; call rule not given here;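 note: cells exposed for 96 hours; 0% = vehicle DMSO and 100% = killing by high DMSO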); conditions: MDA-MB-436 breast carcinoma growth inhibition, drug combinations, stronger effect = higher value
# [12] = UWB1.289_BRCA1 ovarian cancer growth, cell-based, BGB or cisplatin combinations (AID 1671459); conditions: UWB1.289 BRCA1 ovarian carcinoma, drug combinations, stronger effect = higher value
# [13] = human astrocyte viability loss, single and combined drugs, cytotoxicity control for chromothriptic childhood tumor combination screen, cell-based, BGB or cisplatin IC20 combos (AID 1671460); conditions: Human astrocytes, drug combinations, stronger effect = higher value;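 note: cells exposed to compounds for 96 hours before viability readout; 0% = vehicle and 100% = killing control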
# [14] = growth inhibition of BT084 medulloblastoma cells, cell-based, ICGC_MB145, cisplatin and BGB IC40 combos (AID 1671461); conditions: drug combinations, stronger effect = higher value;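 note: cells exposed to drugs for 96 hours; 0% = vehicle DMSO and 100% = high DMSO full killing control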
# [15] = growth inhibition of RCMB18 medulloblastoma cells, cell-based, cisplatin and BGB IC40 combos (AID 1671462); conditions: stronger effect = higher value;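 note: cells exposed to compound for four days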
# [16] = growth inhibition of CRL1545 osteosarcoma cells, cell-based, cisplatin and BGB IC20 combos (AID 1671464); conditions: stronger effect = higher value;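 note: cells exposed to compound for 96 hours before readout; 0% = vehicle DMSO and 100% = high DMSO killing control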
# [17] = measured here: combination with BGB IC40, at 0.05 µM
# [18] = measured here: with BGB IC20 combination, at 0.5 µM
# [19] = measured here: with cisplatin IC20 combination, at 0.5 µM
# [20] = measured here: combination with cisplatin, at 0.5 µM
# [21] = measured here: combination with cisplatin, at 5 µM
smiles,measurement,setting,value
Nc1ccccc1NC(=O)CCCCCCC(=O)Nc1ccccc1,fold change,"[1]; stronger effect = lower value, cell number ratio, induced over uninduced",1.01 (inactive)
same,fold change,[1]; measured here: relative caspase fold change +Dox/-Dox,0.802
same,cell count,"[1]; measured here: total cells with miR-34 induction, stronger effect = lower value",5630
same,cell count,[1]; measured here: total cells without miR-34 induction,5580
same,inhibition,"[2]; at 0.5 µM, stronger effect = higher value",-12.9% (inactive) and -25.1% (inactive)
same,inhibition,"[2]; measured here: combination with BGB IC20, at 0.005 µM",-23.2% and 0.813%
same,inhibition,"[2]; measured here: combination with BGB IC40, at 0.005 µM",83.8% and -29.2%
same,inhibition,[2]; [17],-12.1% and -1.18%
same,inhibition,"[2]; measured here: combination with cisplatin, at 0.5 µM, stronger effect = higher value",-8.88% and -35.8%
same,inhibition,"[2]; measured here: combination with cisplatin, at 5 µM, stronger effect = higher value",46.8% and 54.9%
same,inhibition,"[3]; BGB combo, at 5 µM",20.6% and 28.7%
same,inhibition,[3]; at 0.5 µM,5.22% (inactive) and 5.82% (inactive)
same,inhibition,"[3]; cisplatin combo, at 5 µM",39.9% and 36.6%
same,inhibition,[3]; [18],3.82% and 0.196%
same,inhibition,[3]; [19],11.3% and -1.37%
same,inhibition,"[3]; single agent, at 5 µM",23.6% and 28%
same,inhibition,"[4]; BGB IC20 combo, at 0.005 µM",-17.1% and -28%
same,inhibition,"[4]; BGB IC40 combo, at 0.005 µM",-32.5% and -14.2%
same,inhibition,"[4]; BGB IC40 combo, at 0.05 µM",-14.5% and 9.77%
same,inhibition,[4]; at 0.5 µM,-15.5% (inactive) and -30% (inactive)
same,inhibition,"[4]; cisplatin combo, at 0.05 µM",-20.4% and 6.2%
same,inhibition,"[4]; cisplatin combo, at 0.5 µM",-17.3% and -48.3%
same,inhibition,"[4]; cisplatin combo, at 5 µM",-18.3% and -14.7%
same,inhibition,"[4]; measured here: 5 uM single agent, at 5 µM",-14.3% and -5.49%
same,inhibition,[5]; at 0.5 µM,-20.2% (inactive) and -14.9% (inactive)
same,inhibition,[5]; [17],-18.8% and -20.1%
same,inhibition,[5]; [20],-21.4% and -9.37%
same,inhibition,[5]; [21],34.7% and 36.3%
same,inhibition,[6]; at 0.5 µM,1.45% (inactive) and -7.23% (inactive)
same,inhibition,"[6]; measured here: with BGB IC20, at 0.5 µM",2.99% and -6.61%
same,inhibition,"[6]; measured here: with BGB IC20, at 5 µM",19.2% and 7.94%
same,inhibition,"[6]; measured here: with cisplatin IC20, at 0.5 µM",-1.97% and -10.6%
same,inhibition,"[6]; measured here: with cisplatin IC20, at 5 µM",29.1% and 24.4%
same,inhibition,"[6]; single agent, at 5 µM",11.1% and 13.2%
same,inhibition,[7]; at 0.5 µM,-31.9% (inactive) and -38.7% (inactive)
same,inhibition,"[7]; measured here: combination with BGB at IC20, at 0.5 µM",-43.5% and -26.6%
same,inhibition,"[7]; measured here: combination with cisplatin at IC20, at 0.5 µM",-10.1% and -25.3%
same,inhibition,[8]; at 0.5 µM,-7.05% (inactive) and -2.46% (inactive)
same,inhibition,"[8]; measured here: combo with BGB at IC20, at 0.5 µM",-17.3% and -8.59%
same,inhibition,"[8]; measured here: combo with cisplatin at IC20, at 0.5 µM",-8.12% and 7.03%
same,inhibition,[9]; at 0.5 µM,-2.22% (inactive) and -4.15% (inactive)
same,inhibition,"[9]; measured here: inhibition with BGB combination, at 0.05 µM",-17% and -12.6%
same,inhibition,"[9]; measured here: inhibition with cisplatin combination, at 0.05 µM",-16.5% and -4.91%
same,inhibition,[10]; at 0.5 µM,-23.5% (inactive) and -15.8% (inactive)
same,inhibition,[10]; [20],-37.7% and -10.7%
same,inhibition,[10]; [21],7.67% and 25.4%
same,inhibition,[11]; at 0.5 µM,-14.6% (inactive) and -1.03% (inactive)
same,inhibition,"[11]; measured here: BGB combination, at 0.5 µM",-7.46% and 0.27%
same,inhibition,"[11]; measured here: BGB combination, at 5 µM",5.07% and 2.02%
same,inhibition,"[11]; measured here: cisplatin combination, at 0.5 µM",-38.4% and 3.8%
same,inhibition,"[11]; measured here: cisplatin combination, at 5 µM",-8.44% and 23.3%
same,inhibition,"[12]; BGB combination, concentration series, at 5 µM",0.199% and 30.8%
same,inhibition,[12]; at 0.5 µM,-7.51% (inactive) and -1.85% (inactive)
same,inhibition,"[12]; cisplatin combination, concentration series, at 5 µM",21% and 30.8%
same,inhibition,[13]; at 0.5 µM,4.47% (inactive) and 4% (inactive)
same,inhibition,"[13]; measured here: combo with BGB IC20, at 0.5 µM",8.04% and 0.536%
same,inhibition,"[13]; measured here: combo with cisplatin IC20, at 0.5 µM",-1.54% and 9.6%
same,inhibition,[14]; at 0.5 µM,4.38% (inactive) and 12.8% (inactive)
same,inhibition,"[14]; cisplatin combination, at 0.5 µM",-7.78% and 20.7%
same,inhibition,"[14]; cisplatin combination, at 5 µM",-10.7% and 73.5%
same,inhibition,"[14]; measured here: BGB IC40 combination 0.05 uM, at 0.05 µM",4.05% and -2.15%
same,inhibition,"[14]; single agent, at 5 µM",24.6% and 32.9%
same,inhibition,[15]; at 0.5 µM,7.96% (inactive) and 7.04% (inactive)
same,inhibition,"[15]; cisplatin combo, at 5 µM",43.6% and 67.7%
same,inhibition,"[15]; measured here: BGB IC40 combination, at 0.05 µM",-7.17% and -10.2%
same,inhibition,[15]; [20],5.88% and 41.6%
same,inhibition,"[15]; single agent, at 5 µM",30.6% and 7.16%
same,inhibition,[16]; at 0.5 µM,12.1% (inactive) and 5.27% (inactive)
same,inhibition,[16]; [18],-6.11% and -18%
same,inhibition,[16]; [19],19.9% and 16.9%
same,inhibition,"[16]; single agent, at 0.05 µM",13.3% and -6.35%
same,inhibition,"[16]; single agent, at 5 µM",14.5% and 19.2%
